Source: PubChem BioAssay (National Center for Advancing Translational Sciences (NCATS))
HP1b chromo inh: HTS for Inhibitors of HP1-beta Chromodomain Interactions with Methylated Histone Tails; AlphaScreen HP1-beta / biotin-H3K9me3 peptide binding; Potency, µM (top dose mostly 114 µM), without a hit: at the top dose activity change, negative = inhibition, hits mostly inhibitors; 0.56% of 390,000 active; AID 540317, 2011; also: nearly all actives have a fitted effect of over 70% in size
Target sequence (P83916 whole entry, looked up): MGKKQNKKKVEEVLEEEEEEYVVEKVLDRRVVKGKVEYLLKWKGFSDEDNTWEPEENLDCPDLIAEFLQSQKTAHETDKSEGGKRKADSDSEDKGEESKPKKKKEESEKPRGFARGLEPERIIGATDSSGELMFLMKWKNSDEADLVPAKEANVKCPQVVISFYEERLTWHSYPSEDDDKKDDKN
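Compound inhibition of the preformed complex between 50 nM HP1-beta and 50 nM biotinylated H3K9me3 peptide was read by AlphaScreen. Buffer was PBS pH 7.4 with 0.01% Tween-20. Incubations ran 30 min at room temperature, with 10 ug/mL donor/acceptor beads.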
Sfp inh: qHTS Assay for Inhibitors of Bacillus subtilis Sfp phosphopantetheinyl transferase (PPTase). 4'-phosphopantetheinyl transferase ffp (Bacillus subtilis), Q9F4F7. Biochemical Sfp PPTase activity, qHTS. 3.5% of 310,000 active. AID 1490, 2009. Potency, µM, inactives show largest response in the series, negative = inhibition, most hits filed as inhibitors;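 also: the enzyme is Sfp with the accession as filed and its product quenches rhodamine fluorescence; 0% = enzyme reaction without inhibitor and -100% = no enzyme wells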
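Step 1, compound plus 15 nM Sfp-PPTase, 15 min, room temperature. Step 2, add rhodamine-CoA (5 uM) and BHQ-2-YbbR (12.5 uM). Step 3, read 525/598 nm fluorescence at 0 and 30 min.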
JMJD2A Tudor inh: qHTS Assay for Inhibitors of JMJD2A-Tudor Domain; AlphaScreen JMJD2A-Tudor / H3K4me3 peptide binding; 4.4% of 390,000 active; Potency, µM (series often up to 114 µM), without a hit: at the top dose activity change, negative = inhibition, usual class: inhibitors; Lysine-specific demethylase 4A (Homo sapiens), O75164; also: % is scaled to controls: 0 for no effect and ±100 for the full control effect; nearly all actives have a fitted effect of over 50% in size
BAZ2B block: qHTS Assay for Inhibitors of BAZ2B; Bromodomain adjacent to zinc finger domain protein 2B (Homo sapiens), Q9UIF8; AlphaScreen BAZ2B-H3K14Ac peptide displacement; Potency, µM (titrated, usually from 114 µM), inactives show at the top dose activity change, negative = inhibition, actives largely listed as inhibitors; 4.4% of 360,000 active; AID 504333, 2011; also: % is scaled to controls: 0 for no effect and ±100 for the full control effect; nearly all actives have a fitted effect of over 60% in size
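Multi-concentration screen (max 110 uM) measuring displacement of acetylated histone H3 peptide from BAZ2B by AlphaScreen, using 50 nM protein, 50 nM peptide and 10 ug/mL streptavidin donor plus Ni-chelate acceptor beads.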
G9a inh: qHTS Assay for Inhibitors of Histone Lysine Methyltransferase G9a | Histone-lysine N-methyltransferase EHMT2 (Homo sapiens), Q96KQ7 | G9a H3K9 monomethylation, AlphaScreen, 2 h | Potency, µM (doses to about 102 µM), for the others: at the highest dose activity, negative = inhibition, hits mostly inhibitors | 8.8% of 350,000 active | AID 504332, 2011; also: % is scaled to controls: 0 for no effect and ±100 for the full control effect; nearly all actives have a fitted effect of over 75% in size
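Enzyme 20 nM + cpd, 15 min RT; add b-H3K9 pep 500 nM / SAM 20 uM; 2 h RT; anti-H3K9me1 Ab 0.5 ug/mL + SA donor / anti-rabbit acceptor beads 20 ug/mL each, 10 min; AlphaScreen read.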
L3MBTL1 block: qHTS Assay for the Inhibitors of L3MBTL1; Lethal(3)malignant brain tumor-like protein 1 (Homo sapiens), Q9Y468; AlphaScreen L3MBTL1–H3K9me1 peptide binding; Potency, µM (doses to about 57.1 µM), inactives show at the highest dose activity, negative = inhibition, hits mostly inhibitors; 0.66% of 230,000 active; also: % is scaled to controls: 0 for no effect and ±100 for the full control effect; nearly all actives have a fitted effect of over 60% in size
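AlphaScreen assay: L3MBTL1 (50 nM final) was preincubated 30 min at room temperature with biotinylated H3(1-15)K9me1 peptide (75 nM final), then 30 min with library compounds; streptavidin donor and nickel chelate acceptor beads (10 ug/mL final) added, 30 min dark.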
Numbers without * were called inactive; ? = inconclusive; nt = not tested or not shown; [ ] = dose if it differs, or a comment. Only some compounds are listed: those with a hit (about 12% of all), similar ones and a draw of the others. Calls follow the shape of the dose curve; as a rule, active = well fitted curve in the direction sought with a large enough effect; inconclusive = small, poorly fitted or top-dose-only effect, or another doubt; inactive = no such curve, though single readings can be large; an effect the other way counts as inactive or inconclusive. Potency is read from the fitted curve at half-maximal effect.

SMILES	HP1b chromo inh	Sfp inh	JMJD2A Tudor inh	BAZ2B block	G9a inh	L3MBTL1 block
Cc1ccc(C(=O)NCC(c2ccc3c(c2)OCO3)N2CCN(c3ccc(F)cc3)CC2)cc1 (configuration not stated)	-11%[57 µM]	nt	?	-10%	?	nt
Cc1sc2ncn(CC(=O)N3CCN(c4ccc(F)cc4)CC3)c(=O)c2c1S(=O)(=O)N1CCCCC1	12%	nt	-14%	-15%	-2%[59 µM]	nt
CCOC(=O)c1c(-c2ccc(OC)cc2)csc1NC(=O)CNCc1ccco1	-1%	-17%	?	-44%	-49%	-6%
COc1cccc(C2=NOC(C(=O)Nc3ccc4c(c3)OCO4)C2)c1 (configuration not stated)	31%	9%	-13%	-35%	?	nt
CC(=O)Nc1ccc(C(=O)CSc2nnc(Cn3nnc4ccccc43)n2C)cc1	10%	4%	56µM*	4%	79µM*	3%
CCCCCCCCCCCCCCCC(=O)NCC(=O)O	nt	13%	nt	nt	nt	nt
O=c1[nH]c(CSc2ccccn2)nc2ccccc12	40%	13%	-8%	7%	29%	nt
COc1cccc(NC(=O)CN(C)C(C)C(=O)NC(C)c2ccc(Cl)cc2Cl)c1 (configuration not stated)	40%	nt	-14%	-2%	28µM*	11%
C=CCn1c(SCC(=O)c2ccc(O)c(O)c2)nnc1-c1ccccc1OC	26%	-23%	?	50µM*	5µM*	-21%
O=C(NCc1ccco1)c1c2c(nc3ccccc13)CCC2	?	50µM*	?	50µM*	40µM*	?
CC(O)C(=O)O (configuration not stated)	nt	16%	nt	nt	-19%[59 µM]	nt
O=C(CSc1n[nH]c(=O)[nH]c1=O)N/N=C/c1ccccc1O	19%	31%	-17%	2%	15%[59 µM]	2%
Nc1nc(NCc2cccc(Cl)c2)c2[nH]cnc2n1	44%	nt	-23%	nt	nt	nt
COc1ccc(-c2nc3scc(CCNS(=O)(=O)c4ccc5c(c4)OCCO5)n3n2)cc1	25%	nt	-16%	-13%	-32%[59 µM]	nt
CCOc1ccc(-n2c(=S)sc3c(=O)n(-c4ccccc4)c(SC)nc32)cc1	-7%	-3%	-27%	-12%	19%	nt
O=C(c1ccccc1)N1CCN(C(=O)c2cccnc2)CC1	20%	-3%	1%	1%	?	0%
